FECH block = inhibitors of human ferrochelatase, primary screen, biochemical, purified FECH, Ni-mesoporphyrin absorbance. Ni-mesoporphyrin absorbance 550 nm. calls only at 10 µM (by protocol). 20,000 compounds, 3.3% hits. AID 1671448, 2021;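 active means enzyme reaction rate more than 3 SD below the solvent-only control wells on the same plate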;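 further: lower slope than DMSO wells means FECH inhibition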
The depositor's hits bear a star; i = inactive; + = active, no number. The sample as a whole holds a higher share of hits than the screen did.

SMILES	FECH block
Cc1cccc2c(CCNC(C)CN3CCOCC3)c[nH]c12 (centres undefined)	i
Cc1ccc(CN2CCCN(Cc3ccc(Cl)cc3)S2(=O)=O)cc1	+
Cc1ccc(CN2CCCN(CC(N)=O)S2(=O)=O)cc1	i
Fc1ccc(CN2CCCC3(CCN(c4ncccn4)C3)C2)cc1 (centres undefined)	i
c1ccc(N2CCNCC2)c(-c2cc3ccccc3o2)c1	i

Screening results as filed in PubChem BioAssay.
